# Test results taken from the supplement of paper PMC8728848.
# This is one part of a sample in which the strongest signals are shown more often than they occur.
# Key:
# Assay in all cases: glycan array binding signal (z-score within array); higher = stronger binding
# Conditions in all cases: glycan notation: IUPAC condensed, linker removed
# [1] = target: Fuc(a1-2)Gal(b1-3)[Fuc(a1-4)]GlcNAc(b1-2)Man(a1-3)[Fuc(a1-2)Gal(b1-3)[Fuc(a1-4)]GlcNAc(b1-2)Man(a1-3)]Man(b1-4)GlcNAc(b1-4)GlcNAc
# In short: (§1)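 Negative Z-scores can be read as non-binding. The Z-score is calculated within each array and then averaged across arrays of one protein sequence at different concentrations or buffers and across linkers. Arrays, 3228 in all, were curated from the Consortium for Functional Glycomics database and kept only where the protein sequence was available.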
# [2] = target: Fuc(a1-2)Gal(b1-4)GlcNAc(b1-2)Man(a1-3)[Fuc(a1-2)Gal(b1-4)GlcNAc(b1-2)Man(a1-6)]Man(b1-4)GlcNAc(b1-4)GlcNAc
# In short: as §1
# [3] = target: Fuc(a1-2)Gal(b1-4)GlcNAc(b1-2)Man(a1-3)[Fuc(a1-2)Gal(b1-4)GlcNAc(b1-2)Man(a1-6)]Man(b1-4)GlcNAc(b1-4)[Fuc(a1-6)]GlcNAc
# In short: as §1
# [4] = target: Fuc(a1-2)Gal(b1-4)GlcNAc(b1-3)[Fuc(a1-2)Gal(b1-4)GlcNAc(b1-6)]GalNAc
# In short: as §1
# [5] = target: Fuc(a1-2)Gal(b1-4)[Fuc(a1-3)]GlcNAc(b1-3)GalNAc
# In short: as §1
# [6] = target: Fuc(a1-2)Gal6S(b1-3)GlcNAc
# In short: as §1
# [7] = target: Fuc(a1-2)[Gal(a1-3)]Gal(b1-3)GalNAc(b1-3)Gal(a1-4)Gal(b1-4)Glc
# In short: as §1
# [8] = target: Fuc(a1-2)[Gal(a1-3)]Gal(b1-4)GlcNAc(b1-2)Man
# In short: as §1
# [9] = target: Fuc(a1-2)[GalNAc(a1-3)]Gal(b1-4)GlcNAc(b1-2)Man(a1-3)[Fuc(a1-2)[GalNAc(a1-3)]Gal(b1-4)GlcNAc(b1-2)Man(a1-6)]Man(b1-4)GlcNAc(b1-4)GlcNAc
# In short: as §1
# [10] = target: Fuc(a1-3)[Gal3S(b1-4)]Glc
# In short: as §1
# [11] = target: Fuc(a1-3)[Gal3S(b1-4)]GlcNAc6S
# In short: as §1
# [12] = target: Gal(a1-3)Gal(b1-3)GlcNAc(b1-2)Man(a1-3)[Gal(a1-3)Gal(b1-3)GlcNAc(b1-2)Man(a1-6)]Man(b1-4)GlcNAc(b1-4)GlcNAc
# In short: as §1
# [13] = target: Gal(a1-3)Gal(b1-4)GlcNAc(b1-2)Man(a1-3)[Gal(a1-3)Gal(b1-4)GlcNAc(b1-2)Man(a1-6)]Man(b1-4)GlcNAc(b1-4)GlcNAc
# In short: as §1
# [14] = target: Gal(a1-3)[Gal(a1-4)]Gal(b1-4)GlcNAc
# In short: as §1
# [15] = target: Gal(b1-3)GalNAc(a1-3)[Fuc(a1-2)]Gal(b1-4)Glc
# In short: as §1
# [16] = target: Gal(b1-3)GlcNAc(b1-2)Man(a1-3)[Gal(b1-3)GlcNAc(b1-2)Man(a1-6)]Man(b1-4)GlcNAc(b1-4)GlcNAc
# In short: as §1
# [17] = target: Gal(b1-3)GlcNAc(b1-3)Gal(b1-4)GlcNAc(b1-2)[Gal(b1-3)GlcNAc(b1-3)Gal(b1-4)GlcNAc(b1-6)]Man(a1-6)[Gal(b1-3)GlcNAc(b1-3)Gal(b1-4)GlcNAc(b1-2)Man(a1-3)]Man(b1-4)GlcNAc(b1-4)[Fuc(a1-6)]GlcNAc
# In short: as §1
# [18] = target: Gal(b1-3)GlcNAc(b1-3)Gal(b1-4)GlcNAc(b1-3)Gal(b1-4)GlcNAc(b1-2)[Gal(b1-3)GlcNAc(b1-3)Gal(b1-4)GlcNAc(b1-3)Gal(b1-4)GlcNAc(b1-6)]Man(a1-6)[Gal(b1-3)GlcNAc(b1-3)Gal(b1-4)GlcNAc(b1-3)Gal(b1-4)GlcNAc(b1-2)Man(a1-3)]Man(b1-4)GlcNAc(b1-4)[Fuc(a1-6)]GlcNAc
# In short: as §1
# [19] = target: Gal(b1-3)GlcNAc(b1-6)GalNAc
# In short: as §1
# [20] = target: Gal(b1-3)[Fuc(a1-4)]GlcNAc(b1-3)Gal(b1-4)[Fuc(a1-3)]GlcNAc
# In short: as §1
# [21] = target: Gal(b1-4)GlcNAc(b1-3)Gal(b1-4)GlcNAc(b1-2)[Gal(b1-4)GlcNAc(b1-3)Gal(b1-4)GlcNAc(b1-6)]Man(a1-6)[Gal(b1-4)GlcNAc(b1-3)Gal(b1-4)GlcNAc(b1-2)Man(a1-3)]Man(b1-4)GlcNAc(b1-4)GlcNAc
# In short: as §1
# [22] = target: Gal(b1-4)GlcNAc(b1-3)Gal(b1-4)GlcNAc(b1-3)Gal(b1-4)GlcNAc(b1-3)Gal(b1-4)GlcNAc(b1-2)[Gal(b1-4)GlcNAc(b1-3)Gal(b1-4)GlcNAc(b1-3)Gal(b1-4)GlcNAc(b1-3)Gal(b1-4)GlcNAc(b1-6)]Man(a1-6)[Gal(b1-4)GlcNAc(b1-3)Gal(b1-4)GlcNAc(b1-3)Gal(b1-4)GlcNAc(b1-3)Gal(b1-4)GlcNAc(b1-2)Man(a1-3)]Man(b1-4)GlcNAc(b1-4)[Fuc(a1-6)]GlcNAc
# In short: as §1
# [23] = target: Gal(b1-4)GlcNAc(b1-3)Gal(b1-4)GlcNAc(b1-3)Gal(b1-4)GlcNAc(b1-3)Gal(b1-4)GlcNAc(b1-3)Gal(b1-4)GlcNAc(b1-2)[Gal(b1-4)GlcNAc(b1-3)Gal(b1-4)GlcNAc(b1-3)Gal(b1-4)GlcNAc(b1-3)Gal(b1-4)GlcNAc(b1-3)Gal(b1-4)GlcNAc(b1-6)]Man(a1-6)[Gal(b1-4)GlcNAc(b1-3)Gal(b1-4)GlcNAc(b1-3)Gal(b1-4)GlcNAc(b1-3)Gal(b1-4)GlcNAc(b1-3)Gal(b1-4)GlcNAc(b1-2)Man(a1-3)]Man(b1-4)GlcNAc(b1-4)[Fuc(a1-6)]GlcNAc
# In short: as §1
# [24] = target: Gal(b1-4)GlcNAc(b1-3)Gal(b1-4)GlcNAc(b1-3)GalNAc
# In short: as §1
# [25] = target: Gal(b1-4)GlcNAc(b1-6)[Gal(b1-3)]GalNAc
# In short: as §1
# GalNAc(a1-3)Gal = target: GalNAc(a1-3)Gal
# In short: as §1
# [26] = target: GalNAc(b1-3)Gal(a1-4)Gal(b1-4)GlcNAc
# In short: as §1
# [27] = target: GalNAc(b1-3)Gal(a1-6)Gal(b1-4)Glc
# In short: as §1
# GalNAc(b1-4)Gal(b1-4)Glc = target: GalNAc(b1-4)Gal(b1-4)Glc
# In short: as §1
# [28] = target: GlcNAc(a1-4)Gal(b1-4)GlcNAc(b1-3)Gal(b1-4)GlcNAc
# In short: as §1
# [29] = target: GlcNAc(b1-3)Gal(b1-4)GlcNAc(b1-3)Gal(b1-4)GlcNAc(b1-3)Gal(b1-4)GlcNAc(b1-2)[GlcNAc(b1-3)Gal(b1-4)GlcNAc(b1-3)Gal(b1-4)GlcNAc(b1-3)Gal(b1-4)GlcNAc(b1-6)]Man(a1-6)[GlcNAc(b1-3)Gal(b1-4)GlcNAc(b1-3)Gal(b1-4)GlcNAc(b1-3)Gal(b1-4)GlcNAc(b1-2)Man(a1-3)]Man(b1-4)GlcNAc(b1-4)[Fuc(a1-6)]GlcNAc
# In short: as §1
# [30] = target: GlcNAc(b1-3)Gal(b1-4)GlcNAc(b1-6)[GlcNAc(b1-3)]Gal(b1-4)GlcNAc
# In short: as §1
# Kdn(a2-3)Gal(b1-4)GlcNAc = target: Kdn(a2-3)Gal(b1-4)GlcNAc
# In short: as §1
# [31] = target: Neu5Ac(a2-3)Gal(b1-3)GlcNAc(b1-3)GalNAc
# In short: as §1
# [32] = target: Neu5Ac(a2-3)Gal(b1-3)[Neu5Ac(a2-6)]GlcNAc(b1-3)[Fuc(a1-3)[Gal(b1-4)]GlcNAc(b1-6)]Gal(b1-4)Glc
# In short: as §1
# [33] = target: Neu5Ac(a2-3)Gal(b1-4)GlcNAc(b1-2)[Neu5Ac(a2-3)Gal(b1-4)GlcNAc(b1-6)]Man(a1-6)[Neu5Ac(a2-3)Gal(b1-4)GlcNAc(b1-2)Man(a1-3)]Man(b1-4)GlcNAc(b1-4)GlcNAc
# In short: as §1
# [34] = target: Neu5Ac(a2-3)Gal(b1-4)GlcNAc(b1-3)Gal(b1-4)GlcNAc(b1-3)[Neu5Ac(a2-3)Gal(b1-4)GlcNAc(b1-3)Gal(b1-4)GlcNAc(b1-6)]GalNAc
# In short: as §1
# [35] = target: Neu5Ac(a2-3)[GalNAc(b1-4)]Gal(b1-4)Glc
# In short: as §1
# [36] = target: Neu5Ac(a2-6)Gal(b1-4)GlcNAc(b1-2)Man(a1-3)[Man(a1-6)]Man(b1-4)GlcNAc(b1-4)GlcNAc
# In short: as §1
# Neu5Ac(a2-6)GalNAc = target: Neu5Ac(a2-6)GalNAc
# In short: as §1
# [37] = target: Neu5Ac(a2-8)Neu5Ac(a2-3)Gal(b1-3)GalNAc(b1-4)[Neu5Ac(a2-3)]Gal(b1-4)Glc
# In short: as §1
# [38] = target: Neu5Ac(a2-8)Neu5Ac(a2-3)Gal(b1-4)GlcNAc
# In short: as §1
# [39] = target: Neu5Ac(a2-8)Neu5Gc(a2-3)Gal(b1-4)GlcNAc
# In short: as §1
binder,measurement,setting,value
PX9961X-pdi-531-24-531 (Parabacteroides distasonis) (protein) DLTEEIHSSVIAENYYNNAGEVMAAMMRPWGHFCGTMQVAQSPWSCNELSSDCAAWPQKGRHGYDNGDWIRLHRHQWIPTDGQVVDAWKKLFEGIGYANNFLTDTENIDFEALQVPMSKAQAQAEMRVYRAYCYWYVMDMFGTAPICEKIGEINPSSKSRAELFAWIEKELNESIPSLSESKTETYGRVSKWGAYALLARLYLNAEIYTGQARWDDCIAACDELAKGGFALDKKWNDTFRADNDKRSTEIIWSIVYDEVYAKGMGWYQRWLHYAHQTGWDLQSGPWNGLVTQPTFYDSFADNDLRKIEGFLIGKQYPRKVDENGNYYYDTTAEPLKGSEEYNGQDLVFVNYIKSMTEGEENSGARSIKYEIQPGTTGDMNNDWVMFRYSEVIYNKAEALMRKNGGKATQEVVDMINSVRQRSFKAEDWEKAKYTTATLTMDEFLAEKGREFAFEGIRRTDLVRFNKFVTTSWWDKTASNEPKRNIFPIPQRQLDANANLSPNEANSLF,glycan array binding signal (z-score),[1],0.026
same,glycan array binding signal (z-score),[2],1.28
same,glycan array binding signal (z-score),[3],-0.118
same,glycan array binding signal (z-score),[4],-0.351
same,glycan array binding signal (z-score),[5],0.289
same,glycan array binding signal (z-score),[6],-0.189
same,glycan array binding signal (z-score),[7],-0.567
same,glycan array binding signal (z-score),[8],-0.156
same,glycan array binding signal (z-score),[9],0.31
same,glycan array binding signal (z-score),[10],0.374
same,glycan array binding signal (z-score),[11],-0.332
same,glycan array binding signal (z-score),[12],3.82
same,glycan array binding signal (z-score),[13],0.935
same,glycan array binding signal (z-score),[14],7.26
same,glycan array binding signal (z-score),[15],0.221
same,glycan array binding signal (z-score),[16],4.29
same,glycan array binding signal (z-score),[17],3.82
same,glycan array binding signal (z-score),[18],7.05
same,glycan array binding signal (z-score),[19],1.52
same,glycan array binding signal (z-score),[20],-0.466
same,glycan array binding signal (z-score),[21],2.17
same,glycan array binding signal (z-score),[22],3.6
same,glycan array binding signal (z-score),[23],3.41
same,glycan array binding signal (z-score),[24],0.788
same,glycan array binding signal (z-score),[25],-0.374
same,glycan array binding signal (z-score),GalNAc(a1-3)Gal,0.96
same,glycan array binding signal (z-score),[26],-0.236
same,glycan array binding signal (z-score),[27],2.61
same,glycan array binding signal (z-score),GalNAc(b1-4)Gal(b1-4)Glc,-0.106
same,glycan array binding signal (z-score),[28],-0.352
same,glycan array binding signal (z-score),[29],0.524
same,glycan array binding signal (z-score),[30],-0.581
same,glycan array binding signal (z-score),Kdn(a2-3)Gal(b1-4)GlcNAc,-0.114
same,glycan array binding signal (z-score),[31],-0.825
same,glycan array binding signal (z-score),[32],0.188
same,glycan array binding signal (z-score),[33],0.2
same,glycan array binding signal (z-score),[34],-0.773
same,glycan array binding signal (z-score),[35],-0.049
same,glycan array binding signal (z-score),[36],-0.755
same,glycan array binding signal (z-score),Neu5Ac(a2-6)GalNAc,-0.425
same,glycan array binding signal (z-score),[37],0.572
same,glycan array binding signal (z-score),[38],-0.116
same,glycan array binding signal (z-score),[39],14.4
